# Measurements published in PubChem BioAssay AID2685 (National Center for Advancing Translational Sciences (NCATS), 2010).
# About 2,100 (0.66%) of roughly 320,000 compounds were called active. Roughly 53% stayed inconclusive and do not appear here. Calls follow the shape of the dose curve; as a rule, active = well fitted inhibition curve with a large enough effect in the signal ratio, with a control signal flat (not every such curve was filed as active); inconclusive = small, poorly fitted or top-dose-only effect, or effect the other way, or a change in a side signal; inactive = flat fitted curve, though single readings scatter; the % refers to the signal ratio. This excerpt belongs to a sample that is enriched for actives.
# Assay: qHTS Assay for Lipid Storage Modulators in Drosophila S3 Cells;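 as to cell number change: cells counted by Cell Tracker Red CMTPX staining in the red channel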; as to lipid storage change, negative = inhibition: % is scaled to controls: 0 for no effect and ±100 for the full control effect
# Settings: BODIPY lipid droplet fluorescence, 18-24 h, cells fed with added oleic acid; cell number change: measured here: cell count max response; series mostly up to 46.1 µM; lipid storage change, negative = inhibition: at the top concentration
# How it was run: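 Drosophila S3 cells loaded with oleic acid (400 uM, as added) and compounds at several concentrations; lipid droplets imaged by 488-nm laser-scanning cytometry, 500–530 nm intensity and object ratio to cell channel. Percent activity normalized to 20 uM Triacsin C.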
# Potency is read from the fitted curve at half-maximal effect.
SMILES,"lipid storage change, negative = inhibition",cell number change,outcome,Potency
CCOC(=O)C1(Cc2cccc(OC)c2)CCN(Cc2cc(OC)ccc2OC)CC1,-8.02% (inactive),-22.3%,–,–
CCc1ncc(CN2CCCC(C(=O)Nc3cccc(-c4cccc(C)c4)c3)C2)cn1 (stereo not drawn),11.6% (inactive),8.11%,–,–
O=C(CCN1C(=O)c2ccccc2C1=O)Nc1ccc(F)cc1F,12.5% (inactive),5.85%,–,–
Cc1ccc2c(c1)/C(=C/c1ccc(F)cc1)C(=O)N2,22% (inactive),18%,–,–
O=Cc1ccc(N2N=C(c3ccccc3)CC2c2ccccc2)cc1 (stereo not drawn),2.28% (inactive),-15.5%,–,–
C=CCN(C(=O)c1csnn1)C(C(=O)NC1CCCCC1)c1ccccc1F (stereo not drawn),–,2.14%,–,13 µM (active)
O=C(Nc1ccc(C(=O)Oc2ccccc2)c(O)c1)c1ccccc1,-0.0459% (inactive),-6.44%,–,–
Cc1cc(N2CCN(c3ccccc3)CC2)n2cc(-c3ccccc3)nc2n1,–,0.751%,inactive,–
O=C(OC1CCOC1=O)c1cc(-c2cccc(Br)c2)nc2ccccc12 (stereo not drawn),4.32% (inactive),21.7%,–,–
COc1cccc(Oc2cc(Cl)nc(N)n2)c1,0.532% (inactive),-10.3%,–,–
NC(=O)c1c(NC(=O)c2ccc(F)cc2)sc2c1CCC2,–,5.61%,–,4.61 µM (active)
CC1CCCCN1S(=O)(=O)c1ccc2c(c1)CCN2C(=O)CCC(=O)O (stereo not drawn),-8.2% (inactive),10%,–,–
O=C(NC1CCCC1)C1CCC(=O)N1C1CCCCC1 (stereo not drawn),-0.542% (inactive),1.84%,–,–
CCCNC(=O)c1cn(CC)c2cc(N3CCN(C(=O)c4ccco4)CC3)c(F)cc2c1=O,–,-23.8%,–,16.4 µM (active)
COc1ccc(CNc2nc3ccccc3n2C)c(OC)c1,–,-4.3%,inactive,–
C/C(CC(O)c1ccc2ccccc2n1)=N/O (stereo not drawn),–,3.68%,–,10.3 µM (active)
Cc1ccc(-c2ccc(S(=O)(=O)N3CCCC3)cc2)cc1,14.6% (inactive),–,–,–
COc1ccc(C(=O)/C=C/c2ccc(O)cc2)cc1,–,-17.3%,inactive,–
O=C(NCCN1C(=O)S/C(=C\c2ccc(Cl)c(Cl)c2)C1=O)C1COc2ccccc2O1 (stereo not drawn),–,–,inactive,–
CCOC(=O)C(NCCc1ccccc1F)(NC(C)=O)C(F)(F)F (stereo not drawn),6.2% (inactive),0.435%,–,–

SMILES,"lipid storage change, negative = inhibition",cell number change,outcome,Potency
COc1ccc(C(=O)Nc2ccc(NC(C)=O)cc2)cc1S(=O)(=O)N1CCCCC1C (stereo not drawn),-18.6% (inactive),-5.58%,–,–
CCCCN1C2CCCC1CC(NC(=O)c1cccc(Cl)c1)C2 (stereo not drawn),-8.27% (inactive),-7.62%,–,–
O=C(CCN1CCCC1=O)NC1CCCc2c1cnn2-c1ccccc1F (stereo not drawn),-1.27% (inactive),11%,–,–
Cc1ccc(OCC(=O)N2CCN(C(=O)Cc3ccccc3)CC2)cc1,9.56% (inactive),24.1%,–,–
CCOc1ccc(CCNC(=O)CCn2cccc2)cc1OCC,11.2% (inactive),0.009%,–,–
Cn1cc(CN2CCC(N3CCNC(=O)CC3)CC2)c(-c2ccccc2F)n1,-10.8% (inactive),-9.69%,–,–
COc1ccc([C@H]2CC(=O)C=C(c3ccc4c(c3)OCO4)C2)cc1,-9.07% (inactive),2.65%,–,–
CCN(C(=O)COC(=O)c1cc(=O)c2ccccc2o1)c1c(N)n(Cc2ccccc2)c(=O)[nH]c1=O,-18.7% (inactive),–,–,–
CCN(CC)CC(=O)Nc1cccc2c1C(=O)c1ccccc1C2=O,2.18% (inactive),7.09%,–,–
O=C(Nc1ccncc1)C1CCN(S(=O)(=O)c2ccc(Cl)c(C(F)(F)F)c2)CC1,–,2.68%,–,10.3 µM (active)
Cc1ccc2c(N)c(C(=O)N(c3ccccc3)c3ccccc3)sc2n1,0.972% (inactive),1.13%,–,–
CC(CNC(=O)CCC(=O)N1CCOc2ccccc21)c1ccccc1 (stereo not drawn),-12.8% (inactive),5.19%,–,–
CC(Cl)C(=O)c1ccc2c(c1)CCN2C(=O)C1CC1 (stereo not drawn),4.02% (inactive),-1.68%,–,–
Cn1c(NC(=O)/C=C/c2c(F)cccc2Cl)cc(=O)n(C)c1=O,–,12.8%,inactive,–
COCc1c(C(=O)N/N=C/c2cccc3ccccc23)nnn1-c1nonc1N,15.2% (inactive),13.5%,–,–
CC(C)CCNC(=O)c1cccc(Cl)c1,18.3% (inactive),19.2%,–,–
O=Cc1c(N2CCN(c3ccccc3)CC2)nc2ccccn2c1=O,4.25% (inactive),2.17%,–,–
O=C1C2CC=C(Cl)CC2C(=O)N1CCC[n+]1cccc2ccccc21 (stereo not drawn),16.7% (inactive),-1.42%,–,–
COc1cc(/C=C/c2noc(-c3ccccc3O)n2)ccc1OC(C)=O,-1.96% (inactive),8.42%,–,–
COc1ccc(Cn2c(CCC(=O)N3CCN(c4ccccn4)CC3)nc3ncccc3c2=O)cc1,7.18% (inactive),-8.69%,–,–

SMILES,"lipid storage change, negative = inhibition",cell number change,outcome,Potency
Cc1cc(C)c(NC2=NS(=O)(=O)c3ccccc32)c(C)c1,–,–,–,16.4 µM (active)
Cc1ccc(-c2nc(NCc3ccco3)n(C(=O)c3ccco3)n2)cc1,-2.37% (inactive),-0.0963%,–,–
Cc1ccc(Nc2nc(N)nc(CN3CCN(C)CC3)n2)cc1,–,-12%,–,25.9 µM (active)
CCOC(=O)Cc1csc(NS(=O)(=O)c2ccc(C(F)(F)F)cc2)n1,–,3.37%,inactive,–
Cc1cccc2nc(CSc3nc4ccccc4[nH]3)cn12,-6.23% (inactive),–,–,–
CCCCN1/C(=C/c2cccc[n+]2C)Sc2cc(NC(C)=O)ccc21,–,11.1%,–,1.3 µM (active)
COc1ccc(-c2noc(CCC(=O)NCc3cccnc3)n2)cc1OC,27.8% (inactive),-15.7%,–,–
CN(C)c1nc(N(C)C)nc(N2CCCCC2)n1,21% (inactive),10.3%,–,–
COC(=O)CNC(=O)C1CCN(S(=O)(=O)c2cnc[nH]2)CC1,–,-7.96%,–,0.326 µM (active)
CCC1(c2ccc(F)cc2)NC(=O)N(CC(=O)N2CCOCC2)C1=O (stereo not drawn),-5.08% (inactive),-2.03%,–,–
CC1NC(=O)c2ccccc2-n2c1nc1cc(F)ccc1c2=O (stereo not drawn),-24.4% (inactive),0.361%,–,–
Cc1ccc(-n2c(C)cc(C(=O)COc3c(CO)cc(F)cc3CO)c2C)cc1C,–,4.17%,–,8.2 µM (active)
O=C(NCc1ccccn1)c1ccc2c(=O)n3nc(Nc4ccccc4)sc3nc2c1,–,–,–,4.11 µM (active)
C=CCOc1ccc(-c2nc3c(c(=O)[nH]c(=O)n3Cc3ccccc3)n2CCCOC)cc1,-1% (inactive),4.84%,–,–
Cc1ccc(-c2nc(CSc3nc4ccccc4c(=O)n3C)cs2)cc1,-7.82% (inactive),13.2%,–,–
COc1ccc(O)c(-c2cc(-c3ccccc3[N+](=O)[O-])[nH]n2)c1,7.36% (inactive),-1.9%,–,–
CCOC(=O)C1=C(C)Nc2ccccc2N=C1NC(=O)/C=C/c1ccc(OC)cc1OC,10.8% (inactive),0.577%,–,–
O=C1NC(c2ccccc2)=C(c2ccc3ccccc3n2)C(c2ccccc2)N1 (stereo not drawn),9.51% (inactive),-0.112%,–,–
CC(=O)N1CCN(c2ccc(NC(=O)c3ccc(N4CCCC4)c([N+](=O)[O-])c3)cc2Cl)CC1,–,–,inactive,–
COc1ccc(OCCCC(=O)Nc2cccc([N+](=O)[O-])c2)cc1,–,10.1%,inactive,–
